# Laboratory results published in PubChem BioAssay.
# “And” between values parts separate entries of the source, which are not always exact repeats. Equal entries are not always repeated. Records with an inconclusive call do not appear. The source made the active and inactive calls. Unless noted, cut-off not given; nearly all actives show IC50 up to about 30 µM.
# Experiments:
# [1] = SU-DIPG-XXV glioma cell viability, MIPE5.0 library, qHTS (AID 1347068);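 on IC50: cells exposed to compound for 48 hours before viability readout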
# [2] = sensitizers of A549 cells to miR-34 induction, primary screen, imaging, A549 dox-inducible miR-34, nuclei and caspase counts (AID 1347080;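 active means compounds whose cell count with miR-34 switched on is under 0.7 times the count with it off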); settings: A549 miR-34 inducible, Hoechst nuclei count, 48 h
# [3] = liver-stage malaria parasite growth inhibition, primary screen, cell-based, HepG2, luciferase luminescence, HepG2 viability (AID 624349; in the data active means parasite load remaining mostly below about 12%, no sharp cut-off; inactive means mostly above about 10%;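 further: 100% = mean of DMSO negative control wells on the same plate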); settings: P. berghei liver stage in HepG2, luciferase luminescence, concentration not given here; parasite load remaining: stronger effect = lower value; viability: measured here: HepG2 viability without parasites
# [4] = system: Hepatitis C virus NS3 helicase; experiment: HCV NS3 helicase inhibitors, primary screen, biochemical, fluorescence polarization, LOPAC1280 library (AID 687035; in the data active means inhibition above about 37%); settings: Purified HCV NS3 helicase, Cy5-dT15 ssDNA binding fluorescence polarization; stronger effect = higher value; concentration not given here
# [5] = Cy5 fluorescence quenching or enhancement artefacts, artefact control for HCV NS3 helicase inhibitor project, biochemical, LOPAC1280 (AID 687037; call rule not given here); settings: Cy5-DNA-NS3h complex fluorescence interference counterscreen
# [6] = phospholipid biosynthesis inhibitors in animal cells, primary screen, cell-based, LOPAC library, screen 4 (AID 1347384; call rule not given here); settings: phospholipid biosynthesis inhibition screen, at 10 µM
# [7] = viability rescue of complex I mutant cybrids, primary screen, cell-based, galactose medium, ATP luminescence (AID 1645843;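 active means z-score of at least 1.8 in each of two replicates, scored against plate mean and spread of sample wells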;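 further: positive z means more ATP and so rescue of galactose-driven cybrid death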); settings: complex I mutant cybrid cells, 72 h, stronger effect = higher value
# [8] = stronger effect = lower value, cell number ratio, induced over uninduced
# [9] = measured here: relative caspase fold change +Dox/-Dox
# [10] = measured here: total cells with miR-34 induction, stronger effect = lower value
# [11] = measured here: total cells without miR-34 induction
structure (smiles),measurement,setting,value
CC(C)(C)S(=O)(=O)c1ccc2nccc(Nc3n[nH]c4ccc(F)cc34)c2c1,outcome,[1],inactive
O=C(C(c1ccccc1)c1ccccc1)N1CCN(CC(O)COc2cccc3ncccc23)CC1 (centres undefined),outcome,[1],inactive
COc1cc2c(NC3CCN(C4CCCCC4)CC3)nc(N3CCCN(C(C)C)CC3)nc2cc1OCCCN1CCCCC1,IC50,[1],5.9 µM (active)
COc1ccc(-c2c(C)nn3c(NCCN4CCOCC4)cc(C)nc23)cc1OC,outcome,[1],inactive
CC=CCC(C)C(O)C1C(=O)NC(CC)C(=O)N(C)CC(=O)N(C)C(CC(C)C)C(=O)NC(C(C)C)C(=O)N(C)C(CC(C)C)C(=O)NC(C)C(=O)NC(C)C(=O)N(C)C(CC(C)C)C(=O)N(C)C(CC(C)C)C(=O)N(C)C(C(C)C)C(=O)N1C (centres undefined),fold change,[2]; [8],1.07 (inactive) and 0.992 (inactive)
same,fold change,[2]; [9],0.343 and 1.41
Cn1c(NC[C@@H](N)Cc2ccccc2)nc(-c2ccncc2)c(-c2ccc3ccccc3c2)c1=O,outcome,[1],inactive
C[C@]12CCC3[C@@H](CC[C@H]4NC(=O)C=C[C@]34C)[C@@H]1CC[C@@H]2C(=O)Nc1cc(C(F)(F)F)ccc1C(F)(F)F (some centres undefined),outcome,[1],inactive
CCCCCCCC/C=C\CCCCCCCCCCCCCC(=O)N[C@@H](CO)[C@H](O)/C=C/CCCCCCCCCCCCC,fold change,[2]; [8],0.996 (inactive)
same,fold change,[2]; [9],0.823
same,cell count,[2]; [10],5810
same,cell count,[2]; [11],5830
CC[C@@H]1[C@H](F)C(=O)N[C@@H]1COc1nccc2cc(C(N)=O)c(OC)cc12,outcome,[1],inactive
CCCCC[C@H](O)/C=C/[C@@H]1[C@@H](C/C=C\CCCCCC(=O)O)[C@@H](O)C[C@H]1O,fold change,[2]; [8],0.876 (inactive)
same,fold change,[2]; [9],0.899
same,cell count,[2]; [10],5260
same,cell count,[2]; [11],6000
C/C=C(/C)C(=O)O[C@H]1C(C)=CC23C(=O)C(C=C(CO)[C@@H](O)[C@]12O)[C@H]1[C@@H](C[C@H]3C)C1(C)C (some centres undefined),outcome,[1],inactive
CCCCC/C=C\C/C=C\CC/C=C\CCCC(=O)OC,fold change,[2]; [8],0.951 (inactive)
same,fold change,[2]; [9],0.414
same,cell count,[2]; [10],6030
same,cell count,[2]; [11],6340
CC(C)=CCC/C(C)=C/CC/C(C)=C/CC[C@]1(C)CCc2cc(O)cc(C)c2O1,fold change,[2]; [8],0.922 (inactive)
same,fold change,[2]; [9],1.06
same,cell count,[2]; [10],5270
same,cell count,[2]; [11],5720
CN,fold change,[2]; [8],1.06 (inactive)
same,fold change,[2]; [9],0.984
same,cell count,[2]; [10],4700
same,cell count,[2]; [11],4430
C=CC(=O)N1CCC(CNc2ncnc(N)c2-c2ccc(Oc3ccccc3)cc2)CC1,outcome,[1],inactive
O=C(O)C[C@H]1CCc2c1[nH]c1ccc(OCc3ccc(C4CCCC4)c(C(F)(F)F)c3)cc21,outcome,[1],inactive
CCCCC/C=C\C/C=C\CCCCCCCC(=O)OCC(COC(=O)CCCCCCCCCCCCCCC)OC(=O)CCCCCCC/C=C\CCCCCCCC (centres undefined),fold change,[2]; [8],1.03 (inactive)
same,fold change,[2]; [9],0.903
same,cell count,[2]; [10],5950
same,cell count,[2]; [11],5790
COc1nnc2ccc(N3CCC(c4ccc(OCCN5CCN(C)C(=O)[C@H]5C)cc4)CC3)nn12,outcome,[1],inactive
CC#CC(=O)N1CC[C@@H](n2c(=O)n(-c3ccc(Oc4ccccc4)cc3)c3c(N)ncnc32)C1,outcome,[1],inactive
C=C1C[C@H](O)[C@H](C/C=C\CCCC(=O)O)[C@H]1/C=C/C(=O)CCCCC,fold change,[2]; [8],1.11 (inactive)
same,fold change,[2]; [9],1.24
same,cell count,[2]; [10],5720
same,cell count,[2]; [11],5160
O=C(CCC/C=C\C[C@@H]1[C@@H](/C=C/[C@@H](O)CCc2ccccc2)[C@H](O)C[C@@H]1O)NC(CO)CO,fold change,[2]; [8],0.978 (inactive)
same,fold change,[2]; [9],1.15
same,cell count,[2]; [10],5210
same,cell count,[2]; [11],5330
O=C1S/C(=C\c2ccc(OCc3cccc(B(O)O)c3)cc2)C(=O)N1Cc1ccc(F)cc1,IC50,[1],23.5 µM (active)
O=C(Nc1cccc(C(F)(F)F)c1)c1cccc2cc(Oc3cc(CO)ncn3)ccc12,outcome,[1],inactive
CCOC(=O)C1=CCCCC1S(=O)(=O)Nc1ccc(F)cc1Cl (centres undefined),outcome,[1],inactive
C=CC(=O)N[C@H]1CCOC[C@H]1Nc1ncc2cc(-c3c(Cl)c(OC)cc(OC)c3Cl)ccc2n1,outcome,[1],inactive
C[C@@H](O)CCC[C@H](O)/C=C/C1=C(C/C=C\CCCC(=O)O)C(=O)CC1,fold change,[2]; [8],0.915 (inactive)
same,fold change,[2]; [9],1.31
same,cell count,[2]; [10],5730
same,cell count,[2]; [11],6260
O=C(O)CC1CCC(c2ccc(-c3ccc(Nc4ccc(C(F)(F)F)nc4)cn3)cc2)CC1 (centres undefined),outcome,[1],inactive
O=C(O)CCC/C=C\C[C@@H]1C(=O)C[C@@H](O)[C@@H]1/C=C/[C@@H](O)CCc1ccccc1,fold change,[2]; [8],0.867 (inactive)
same,fold change,[2]; [9],0.324
same,cell count,[2]; [10],5200
same,cell count,[2]; [11],6000
O=C1NC(=O)/C(=C/c2ccc3nccnc3c2)S1,parasite load remaining,[3],25.6% (inactive)
same,viability,[3],76.4%
same,inhibition,[4],0% (inactive)
same,fluorescence ratio (interference),[5],1 (inactive)
same,outcome,[1],inactive
same,fold change,[2]; [8],0.99 (inactive) and 0.764 (inactive)
same,fold change,[2]; [9],0.943 and 0.46
same,cell count,[2]; [10],3810 and 4630
same,cell count,[2]; [11],3850 and 6050
same,outcome,[6],inactive
same,z-score,[7],0.905 (inactive)
CCCC[C@H](C)C[C@H](O)/C=C/[C@H]1[C@H](O)CC(=O)[C@@H]1CCCCC(CC(=O)O)OC (some centres undefined),fold change,[2]; [8],0.949 (inactive)
same,fold change,[2]; [9],0.824
same,cell count,[2]; [10],5200
same,cell count,[2]; [11],5480
